Calls of active or inactive are those of the source. How the source made its calls: active means hit-call score of the fitted dose curve at least 0.9, where 1 is the maximum; inactive means score below 0.9.
What follows are compounds tested on solute carrier (SLC22A1), SLC22A1 (gene 6580) (assay: LTEA_HepaRG_SLC22A1: Life Technologies and Expression Analysis (LTEA) Assay for solute carrier (SLC22A1) using HepaRG (AID 2283524;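 on AC50: TaqMan qRT-PCR normalized to ACTB GAPDH and POLR2A housekeeping genes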)). Settings: mRNA level, 48 h; actives raise or lower the signal.
Experimental: LTEA_HepaRG is a cell based, multiplexed-readout assay that uses HepaRG, a human liver cell line, with measurements taken at 48 hours after chemical dosing on a 96-well plate.LTEA_HepaRG_SLC22A1 is one of 102 assay component(s) measured in the LTEA HepaRG cell culture assay. It is a marker of NR mediated transport.Data from the assay component LTEA_HepaRG_SLC22A1 was analyzed into 1 endpoint. This assay endpoint, LTEA_HepaRG_SLC22A1, was analyzed with bidirectional fitting relative to DMSO as the negative control and baseline of activity. Using a type of inducible reporter, measures of mRNA induction for gain or loss-of-signal activity can be used to understand regulation of transcription factor activity. To generalize the intended target to other relatable targets, this assay endpoint is annotated to the transporter intended target family, where the subfamily is organic cation transporter.
A total of 1060 chemcials from the ToxCast library were tested in eight-point concentration-response experiments. Cell culture and cytotoxicity assays were conducted at Thermo Fisher Scientific's Custom Services facility (Madison, WI). A single lot of human HepaRG cells (Thermo Fisher Scientific, Frederick, MD) was used for the cell culture experiments. 96-well format collagen type I coated plates of human HepaRG cells were prepared using established methods. Briefly, cryopreserved HepaRG cells were thawed, plated at a density of approximately 100,000 cells/well in HepaRG Thaw, Plate, and General Purpose media (HPRG770, Thermo Fisher Scientific), and incubated for 48 hours. 0.5% DMSO was selected as vehicle control to balance the requisite need of DMSO in HepaRG cultures to maintain differentiation (for example, baseline metabolism, proportions of hepatocytes vs. cholangiocytes), while enabling further hepatic receptor pathway activation (for example, PXR and CAR) in response to chemical exposure. 48 hours after plating, the culture medium was replaced with HepaRG Serum-Free Incudtion Media. Cells were exposed to each test chemical in duplicate and maintained in CO2 incubators for another 48 hours. Chemical plates were thawed to room temperature and 200x concentrations of treatment groups were prepared. 8-point conentration-reponse curves were made with the highest exposure at 100 uM, followed by half-log dilutions, all in 0.5% DMSO. Each test plate contained variouse controls, induction positive controls (1mM phenobarbital), cytotoxicity positive controls ([…] aflatoxin B1), vehicle controls (0.5% DMSO), and total lysis controls (0.5% DMSO). Cell morphology images were taken using an Essen IncuCyte FLR automated microscope, with six 96-well plates imaged in about 24 minutes. Images were captured and exported and JPEG files. Spent culture media was transfered to black-well plates for the LDH assay, and remaining media was sorted at -80 C for later use. Cells were treated with RLT buffer and frozen until shipped for gene expression analysis. Total RNA was isolated from the cell suspension in 75 uL of Buffer RLT (Qiagen, Germantown, MD 20874) by Quintiles/Expression Analysis (Durham, NC) using a custom isolation procedure. Total RNA from each plate well was transferred to a preamplification plate. Fluidigm's 96.96 Dynamic ArrayTM (Fluidigm, Amsterdam, the Netherlands) technology was used for gene expression analyses by quantitative reverse transcription polymerase chain reaction (qRT-PCR, performed by Quintiles/Expression Analysis, Durham, NC)89. Standard TaqManTM Assays (Applied Biosystems/ThermoFisher Scientific, Foster City, CA) were used to assess the expression of 93 genes selected based on their selectivity and sensitivity to important hepatic receptors known to be modulated by environmental chemicals; importance in human hepatocyte functionality; and hepatotoxicity. […]

Structure (SMILES) | outcome | AC50
CC(C)(O)C(=O)Nc1ccc([N+](=O)[O-])c(C(F)(F)F)c1 | inactive | –
COS(=O)(=O)OC | inactive | –
Oc1ccc(C(c2ccc(O)cc2)(C(F)(F)F)C(F)(F)F)cc1 | – | 71.9 µM (active)
CCC(=O)O[C@H]1CC[C@H]2[C@@H]3CCC4=CC(=O)CC[C@]4(C)[C@H]3CC[C@]12C | inactive | –
C[C@]12CCC(=O)C=C1CC[C@@H]1[C@@H]2CC[C@]2(C)C(=O)CC[C@@H]12 | inactive | –
CCOP(=S)(OCC)SCSC(C)(C)C | inactive | –
Nc1ccc(-c2ccc(N)cc2)cc1 | inactive | –
ClC1=C(Cl)[C@]2(Cl)[C@@H]3[C@@H]4C[C@@H]([C@H]5O[C@@H]45)[C@@H]3[C@@]1(Cl)C2(Cl)Cl | – | 50 µM (active)
C=CC(=O)NCNC(=O)C=C | – | 30.6 µM (active)
Cc1cc(O)ccc1Cl | inactive | –
C=CC(N)=O | inactive | –
CCCN(CCC)N=O | inactive | –
CCC(C)(CC)c1cc(NC(=O)c2c(OC)cccc2OC)on1 | – | 34.6 µM (active)
Nn1cnnc1 | inactive | –
c1cc2ccc3cccc4ccc(c1)c2c34 | inactive | –
Cc1ccc(O)c(C)c1 | inactive | –
CCCCCCCCCC[N+](C)(C)CCCCCCCCCC | – | 61.5 µM (active)
CCC(C)c1cc([N+](=O)[O-])cc([N+](=O)[O-])c1O (stereo not given) | – | 1.74 µM (active)
CCCCCCOC(=O)c1ccccc1C(=O)OCCCCCC | – | 0.0876 µM (active)
O=C(NC(=O)c1c(F)cccc1F)Nc1cc(Cl)c(OC(F)(F)C(F)F)c(Cl)c1 | inactive | –

Structure (SMILES) | outcome | AC50
O=S(=O)(O)C(F)(F)C(F)(F)C(F)(F)C(F)(F)C(F)(F)C(F)(F)F | inactive | –
Cc1cc2c3c(c1)C(c1ccccc1)=N[C@@H](NC(=O)c1ccncc1)C(=O)N3CC2 | – | 50 µM (active)
Cc1ccccc1[N+](=O)[O-] | inactive | –
O=C(N[C@H]1CN2CCC1CC2)c1cc2ccoc2cn1 | inactive | –
ClC1=C(Cl)[C@]2(Cl)[C@@H]3[C@@H](Cl)[C@H]4O[C@H]4[C@@H]3C1(Cl)C2(Cl)Cl | – | 50 µM (active)
Cc1ccccc1O | inactive | –
CCC(C)(c1ccc(O)cc1)c1ccc(O)cc1 | inactive | –
Clc1ccc(C(Cl)(Cl)Cl)cc1 | inactive | –
NS(=O)(=O)C(F)(F)C(F)(F)C(F)(F)C(F)(F)C(F)(F)C(F)(F)C(F)(F)C(F)(F)F | – | 9.51 µM (active)
N#Cc1ccc(N(CC(N)=O)CC(F)(F)F)cc1C(F)(F)F | inactive | –
Cc1ccccc1CO[C@@H]1C[C@@]2(C(C)C)CC[C@]1(C)O2 | inactive | –
C[C@]12CCC(=O)C=C1CC[C@@H]1[C@@H]2CC[C@@]2(C)[C@H]1CC[C@]2(C)O | – | 45.8 µM (active)
ClC(Cl)=C(c1ccc(Cl)cc1)c1ccc(Cl)cc1 | inactive | –
ClC1=C(Cl)[C@]2(Cl)[C@@H]3[C@H]4C[C@H]([C@@H]5O[C@H]45)[C@@H]3[C@@]1(Cl)C2(Cl)Cl | – | 31.7 µM (active)
O=C(O)C(F)(F)C(F)(F)C(F)(F)C(F)(F)C(F)(F)C(F)(F)C(F)(F)C(F)(F)F | – | 86.1 µM (active)
CCNc1nc(NC(C)C)nc(SC)n1 | – | 37.3 µM (active)
CC(c1ccc(O)cc1)(c1ccc(O)cc1)c1ccc(O)cc1 | – | 41.4 µM (active)
Oc1c(Cl)c(Cl)c(Cl)c(Cl)c1Cl | – | 3.31 µM (active)
Clc1ccc(Cl)cc1 | inactive | –
Cc1cccc(C)c1N | inactive | –

Reference: PubChem BioAssay (EPA / NIEHS)
